In PubChem BioAssay (Tox21):
Values joined by “and” are separate entries in the source; they are usually repeats but may differ in a detail not shown here. Equal values may be shown once. Records with an inconclusive call do not appear. The source holds several records for some structures; these can differ, active in one and inactive in another. Active and inactive are the calls of the source. Unless noted, calls follow the shape of the dose curve; as a rule, active = well fitted curve in the direction sought with a large enough effect in the repeat runs; inconclusive = weak or mixed curves; inactive = no such curve, though single readings can be large; an effect the other way counts as inactive or inconclusive.

Columns and labels:
[1] = qHTS assay to identify small molecule agonists of the peroxisome proliferator-activated receptor delta (PPARd) signaling pathway - cell viability counter screen (AID 743211); also: nearly all actives have a fitted effect of over 55% in size; also: potency is read from the fitted curve at half-maximal effect
Outline: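 qHTS cell viability: PPARd-bla HEK293H; 17 h cpd, 37C; CellTiter-Glo, luminescence at 30 min RT.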

[2] = biological target: Peroxisome proliferator-activated receptor delta (Homo sapiens) (UniProt Q03181); assay: qHTS assay to identify small molecule agonists of the peroxisome proliferator-activated receptor delta (PPARd) signaling pathway (AID 743212; calls by dose curve;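 also: HEK293H cells with PPARd UAS beta-lactamase reporter GeneBLAzer system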)
Sequence of Peroxisome proliferator-activated receptor delta (Homo sapiens) (Q03181 whole entry, looked up): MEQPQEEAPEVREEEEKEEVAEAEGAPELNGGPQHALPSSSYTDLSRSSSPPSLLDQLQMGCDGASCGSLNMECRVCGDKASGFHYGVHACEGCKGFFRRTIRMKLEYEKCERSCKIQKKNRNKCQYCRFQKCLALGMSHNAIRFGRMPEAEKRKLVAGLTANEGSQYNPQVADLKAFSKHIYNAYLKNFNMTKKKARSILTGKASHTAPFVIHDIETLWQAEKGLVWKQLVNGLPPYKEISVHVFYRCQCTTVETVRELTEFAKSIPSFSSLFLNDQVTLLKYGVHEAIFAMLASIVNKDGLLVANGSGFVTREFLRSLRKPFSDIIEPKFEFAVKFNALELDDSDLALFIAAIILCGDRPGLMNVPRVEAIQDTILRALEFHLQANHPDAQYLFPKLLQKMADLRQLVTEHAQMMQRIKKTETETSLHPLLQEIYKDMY
Outline: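 Beta-lactamase reporter read by fluorescence (LiveBLAzer B/G FRET, 2 h, room temperature). Test agents, in DMSO, incubated at 37 C with PPARd-bla HEK293H cells.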

[3] = qHTS assay to identify small molecule antagonists of the peroxisome proliferator-activated receptor delta (PPARd) signaling pathway - cell viability counter screen (AID 743213); also: nearly all actives have a fitted effect of over 50% in size
Outline: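 HEK293H cells with the PPARd UAS-bla reporter, co-treated 17 h at 37 C with compounds and L165041 (300 nM final), were lysed with CellTiter-Glo. Luminescence indicated viable cell content.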

[4] = biological target: Peroxisome proliferator-activated receptor delta (Homo sapiens) (UniProt Q03181); assay: qHTS assay to identify small molecule antagonists of the peroxisome proliferator-activated receptor delta (PPARd) signaling pathway (AID 743215; active = well fitted inhibition curve with a large enough effect in the signal ratio in the repeat runs, not every such curve was filed as active; the % refers to the signal ratio;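 also: cells stimulated with agonist L165041 at 300 nM final during compound exposure; series mostly up to about 62 µM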)
Outline: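 Agonist L165041 (300 nM final) added with compound to PPARd-bla HEK293H UAS-bla reporter cells; 17 h incubation at 37 C. Read-out: LiveBLAzer FRET substrate, 2 h at room temperature, fluorescence intensity.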

[5] = biological target: Bile acid receptor (Homo sapiens) (UniProt Q96RI1); assay: qHTS assay to identify small molecule antagonists of the farnesoid-X-receptor (FXR) signaling pathway (AID 743217; active = well fitted inhibition curve with a large enough effect in the signal ratio in the repeat runs, not every such curve was filed as active; the % refers to the signal ratio)
Sequence of Bile acid receptor (Homo sapiens) (Q96RI1 whole entry, looked up): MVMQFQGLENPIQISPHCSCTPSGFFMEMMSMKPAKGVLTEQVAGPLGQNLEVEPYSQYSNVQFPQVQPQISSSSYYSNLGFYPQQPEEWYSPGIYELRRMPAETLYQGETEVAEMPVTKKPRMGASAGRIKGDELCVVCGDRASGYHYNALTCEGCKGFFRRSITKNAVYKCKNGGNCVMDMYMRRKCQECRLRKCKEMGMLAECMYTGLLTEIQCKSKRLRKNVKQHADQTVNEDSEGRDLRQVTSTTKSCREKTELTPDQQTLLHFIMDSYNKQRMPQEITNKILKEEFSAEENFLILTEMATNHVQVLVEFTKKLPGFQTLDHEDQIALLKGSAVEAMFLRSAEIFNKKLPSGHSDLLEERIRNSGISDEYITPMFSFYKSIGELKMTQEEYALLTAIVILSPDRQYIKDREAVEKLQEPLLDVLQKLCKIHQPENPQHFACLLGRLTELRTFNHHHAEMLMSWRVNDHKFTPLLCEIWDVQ
Outline: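 Antagonist mode: chenodeoxycholic acid at 50 uM final stimulates a UAS-driven beta-lactamase reporter in HEK 293T FXR-bla cells during 16 h, 37C compound exposure. Read-out is FRET substrate fluorescence after 2 h at room temperature.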

[6] = qHTS assay to identify small molecule agonists of the farnesoid-X-receptor (FXR) signaling pathway - cell viability counter screen (AID 743218); also: nearly all actives have a fitted effect of over 45% in size
Outline: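 Viability counter screen in the same wells: CellTiter-Glo luminescence, 30 min room-temperature incubation, measured after the beta-lactamase read. Cells were GeneBLAzer FXR-UAS-bla HEK 293T, compound-treated 16 h at 37C.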

[7] = biological target: Bile acid receptor (Homo sapiens) (UniProt Q96RI1); assay: qHTS assay to identify small molecule agonists of the farnesoid-X-receptor (FXR) signaling pathway (AID 743220; active = well fitted activation curve with a large enough effect in the signal ratio in the repeat runs, not every such curve was filed as active; the % refers to the signal ratio)
Outline: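 FXR-UAS-bla HEK 293T cells carrying a UAS-driven beta-lactamase reporter were plated for 5 h at 37C/5% CO2, then exposed to DMSO-dissolved Tox21 10K compounds for 16 h at 37C. A LiveBLAzer B/G FRET substrate was loaded for 2 h at room temperature before fluorescence reading.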

[8] = qHTS assay to identify small molecule antagonists of the farnesoid-X-receptor (FXR) signaling pathway - cell viability counter screen (AID 743221; active = well fitted cell-killing curve with a large enough effect in the repeat runs, not every such curve was filed as active; also: nearly all actives have a fitted effect of over 50% in size)
Outline: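 After a 5 h settling period, FXR-bla HEK 293T cells receive compound and chenodeoxycholic acid (50 uM final) and incubate 16 h at 37 C; CellTiter-Glo luminescence, read after 30 min at room temperature, reports cell viability.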

[9] = biological target: Vitamin D3 receptor (Homo sapiens) (UniProt P11473); assay: qHTS assay to identify small molecule antagonists of the vitamin D receptor (VDR) signaling pathway (AID 743223; active = well fitted inhibition curve with a large enough effect in the signal ratio in the repeat runs, not every such curve was filed as active; the % refers to the signal ratio)
Sequence of Vitamin D3 receptor (Homo sapiens) (P11473 whole entry, looked up): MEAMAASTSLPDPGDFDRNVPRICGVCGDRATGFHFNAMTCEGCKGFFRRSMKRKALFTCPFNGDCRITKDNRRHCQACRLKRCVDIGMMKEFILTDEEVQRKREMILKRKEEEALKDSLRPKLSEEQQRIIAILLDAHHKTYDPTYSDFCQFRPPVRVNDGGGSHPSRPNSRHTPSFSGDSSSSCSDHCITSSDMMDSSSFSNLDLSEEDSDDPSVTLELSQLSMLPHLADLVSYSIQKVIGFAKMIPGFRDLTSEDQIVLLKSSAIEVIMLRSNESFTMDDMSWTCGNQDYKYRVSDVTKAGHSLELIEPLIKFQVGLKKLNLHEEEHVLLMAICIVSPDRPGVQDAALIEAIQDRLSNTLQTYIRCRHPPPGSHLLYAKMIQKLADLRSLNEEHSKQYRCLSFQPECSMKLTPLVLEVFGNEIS
Outline: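 Reporter line VDR-bla; stimulus 1alpha,25-(OH)2 vitamin D3, 3 nM final; compound co-addition, 16 h 37C/5% CO2; LiveBLAzer B/G substrate 2 h RT; fluorescence intensity.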

[10] = qHTS assay to identify small molecule agonists of the vitamin D receptor (VDR) signaling pathway - cell viability counter screen (AID 743224); also: nearly all actives have a fitted effect of over 50% in size; also: potency is read from the fitted curve at half-maximal effect
Outline: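 Counter screen run in the same wells as the VDR-bla reporter assay: CellTiter-Glo luminescence, 30 min at room temperature, after 16 h compound treatment at 37C of cells pre-plated for 4 h.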

[11] = qHTS assay to identify small molecule antagonists of the vitamin D receptor (VDR) signaling pathway - cell viability counter screen (AID 743225); also: nearly all actives have a fitted effect of over 50% in size
Outline: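 Parallel cytotoxicity test: VDR-UAS-bla HEK 293T, 3 nM (final) 1-alpha,25-dihydroxyvitamin D3 with test compound, 16 h, 37C. Endpoint is CellTiter-Glo luminescence in the same wells.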

[12] = qHTS assay to identify small molecule agonists of the NFkB signaling pathway - cell viability counter screen (AID 1159515; calls by dose curve; also: series mostly up to about 61 µM; nearly all actives have a fitted effect of over 55% in size)
Outline: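 Read by CellTiter-Glo luminescence (30 min, room temperature) in the wells also used for the beta-lactamase FRET read. ME-180 NFkB-bla cells at 2,000 per well were plated overnight, then exposed to compound for 5 hr at 37 C.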

[13] = qHTS assay to identify small molecule agonists of the endoplasmic reticulum stress response signaling pathway (AID 1159516; active = well fitted activation curve with a large enough effect in the signal ratio in the repeat runs, not every such curve was filed as active; the % refers to the signal ratio)
Outline: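 Ratiometric FRET readout (405 nm excitation; 460 and 530 nm emission) of a beta-lactamase gene driven by the ER stress response element, after 2 hr substrate loading. HeLa ESRE-bla cells were seeded overnight and treated with compounds for only 5 hr at 37 C.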

[14] = qHTS assay to identify small molecule agonists of the endoplasmic reticulum stress response signaling pathway - cell viability counter screen (AID 1159517; calls by dose curve)
Outline: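 Cytotoxicity of test compounds toward ESRE-bla HeLa cells was assessed after 5 hr exposure. The luminescent CellTiter-Glo signal was measured 30 min after reagent addition.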

[15] = qHTS assay to identify small molecule antagonists of the retinoid-related orphan receptor gamma (ROR-gamma) signaling pathway - cell viability counter screen (AID 1159520); also: nearly all actives have a fitted effect of over 50% in size
Outline: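 Tet-on ROR gamma CHO cells (1,000/well) were plated 4 hr, given compounds in DMSO for 2 hr at 37 C, then induced with 1 uM final doxycycline for 16 hr. Viability was read as ATP by CellTiter-Glo luminescence after 30 min.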

[16] = biological target: Nuclear receptor ROR-gamma (Homo sapiens) (UniProt P51449); assay: qHTS assay to identify small molecule antagonists of the retinoid-related orphan receptor gamma (ROR-gamma) signaling pathway (AID 1159521; also: nearly all actives have a fitted effect of over 50% in size; also: potency is read from the fitted curve at half-maximal effect)
Outline: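 Decreased RORE-driven luciferase luminescence indicates antagonism. Tet-on RORγ CHO cells received compound, then 1 uM final doxycycline 2 h later; signal read after 16 h incubation.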

[17] = qHTS assay to identify small molecule agonists of the AP-1 signaling pathway (AID 1159526; calls by dose curve)
[18] = biological target: Retinoic acid receptor RXR-alpha (Homo sapiens) (UniProt P19793); assay: qHTS assay to identify small molecule agonists of the RXR signaling pathway (AID 1159527; calls by dose curve; also: nearly all actives have a fitted effect of over 35% in size; also: potency is read from the fitted curve at half-maximal effect)
Sequence of Retinoic acid receptor RXR-alpha (Homo sapiens) (P19793 whole entry, looked up): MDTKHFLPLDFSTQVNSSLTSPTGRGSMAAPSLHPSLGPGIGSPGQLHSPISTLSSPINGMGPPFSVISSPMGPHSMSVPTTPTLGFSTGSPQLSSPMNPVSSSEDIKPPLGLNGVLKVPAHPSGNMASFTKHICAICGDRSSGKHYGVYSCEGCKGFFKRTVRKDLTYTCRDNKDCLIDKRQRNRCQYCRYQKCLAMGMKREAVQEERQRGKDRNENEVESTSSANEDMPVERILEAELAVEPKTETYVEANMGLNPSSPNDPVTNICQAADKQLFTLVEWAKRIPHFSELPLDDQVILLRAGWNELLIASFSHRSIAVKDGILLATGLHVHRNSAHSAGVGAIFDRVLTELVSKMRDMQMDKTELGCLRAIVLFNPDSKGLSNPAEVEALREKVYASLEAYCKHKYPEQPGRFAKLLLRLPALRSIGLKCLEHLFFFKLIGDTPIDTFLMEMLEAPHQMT
Outline: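 16 hr incubation of compound-treated RXR-alpha-UAS-bla HEK 293T cells (2% charcoal-stripped FBS, 37 C) preceded a 2 hr room-temperature LiveBLAzer FRET substrate step and blue/green fluorescence measurement.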

[19] = qHTS assay to identify small molecule agonists of the AP-1 signaling pathway - cell viability counter screen (AID 1159525; calls by dose curve; also: nearly all actives have a fitted effect of over 55% in size)
Outline: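 Each titration point was normalised to DMSO and tetra n-octyl ammonium bromide controls. The read was Cell Titer Glo luminescence after 30 min at RT, following 5 h compound exposure of ME-180 AP-1-bla cells at 37 °C.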

[20] = biological target: Vitamin D3 receptor (Homo sapiens) (UniProt P11473); assay: qHTS assay to identify small molecule agonists of the vitamin D receptor (VDR) signaling pathway (AID 743222; calls by dose curve)
Outline: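 Agonist mode, beta-lactamase reporter: fluorescence from LiveBLAzer B/G FRET substrate (2 h, room temperature) read after 16 h compound treatment at 37 C of VDR-bla cells, which were pre-incubated 4 h after seeding.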

Measured: Potency

N#CC(c1ccccc1)c1ccccc1
not listed: [19] | [20]
inactive: all other assays above

O=C(O)c1nn(Cc2ccc(Cl)cc2Cl)c2ccccc12
not listed: [2] | [5] | [6] | [7] | [9] | [18] | [20]
inactive: all other assays above

N#CCCCCC#N
not listed: [3] | [19]
inactive: all other assays above

CC(C)(C#N)N=NC(C)(C)C#N
not listed: [5] | [7] | [19]
inactive: all other assays above

N#Cc1nn(-c2c(Cl)cc(C(F)(F)F)cc2Cl)c(N)c1S(=O)C(F)(F)F (stereo unspecified)
active: [16] 7.74 µM and 16.8 µM
24.7 µM (active) and inactive: [10]
22 µM (active) and inactive: [1]
not listed: [3] | [4] | [5] | [11] | [18] | [20]
inactive: all other assays above

Clc1cccc(Cl)c1
active: [16] 30.4 µM
not listed: [3] | [5] | [6] | [7] | [18] | [20]
inactive: all other assays above

CN(C)c1nc(=O)n(C2CCCCC2)c(=O)n1C
not listed: [6] | [19]
inactive: all other assays above

CCOP(=O)(OCC)OCC
active: [18] 5.49 µM
not listed: [4] | [5] | [6] | [7] | [19]
inactive: all other assays above

Nc1ccc([N+](=O)[O-])cc1N
active: [16] 9.68 µM and 30.6 µM
not listed: [3] | [5] | [6] | [7] | [19]
inactive: all other assays above

Cc1cccc(N=Nc2ccc(N(C)C)cc2)c1
not listed: [3] | [5] | [6] | [7] | [13] | [20]
inactive: all other assays above
